# Compounds without any hit were thinned out: in the full panel of roughly 83,000, 20% have a hit.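 Each cell line was grown in a 96-well plate and treated with one concentration of compound for 48 hours. Values below 10 were considered active.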 Unmarked numbers belong to inactive results. Calls of active or inactive are those of the source.
# Legend:
# Test in all cases: NCI-60 one-dose screen, 48 h (100 = growth as untreated, 0 = no growth, -100 = all killed)
# Details in all cases: 10 µM unless noted
# [1] = tested on: SR leukemia
# [2] = tested on: RPMI-8226 leukemia
# [3] = tested on: OVCAR-8 ovarian
# [4] = tested on: OVCAR-5 ovarian
# [5] = tested on: OVCAR-4 ovarian
# [6] = tested on: SK-OV-3 ovarian
# [7] = tested on: IGROV1 ovarian
# [8] = tested on: OVCAR-3 ovarian
# [9] = tested on: HS 578T breast
# [10] = tested on: NCI/ADR-RES ovarian
# [11] = tested on: T-47D breast
# [12] = tested on: MDA-MB-435 melanoma
# [13] = tested on: SW-620 colon
# [14] = tested on: MCF7 breast
# [15] = tested on: HCT-116 colon
# [16] = tested on: HCC-2998 colon
# [17] = tested on: KM12 colon
# [18] = tested on: BT-549 breast
Compound,growth [1],growth [2],growth [3],growth [4] [%],growth [5],growth [6] [%],growth [7] [%],growth [8],growth [9] [%],growth [10] [%],growth [11] [%],growth [12],growth [13],growth [14],growth [15],growth [16] [%],growth [17] [%],growth [18] [%]
COc1ccc2nc3cc(Cl)ccc3c(N3CCN(c4nccc(Nc5ccccc5)n4)CC3)c2c1,26.9%,45.2%,67.8%,99.5,50.8%,96.2,78.8,50.7%,88.1,69.9,23.3,62%,59.7%,24.3%,16.3%,87.6,63.1,
C/C(=C(/c1ccc(O)cc1)c1ccc(OCCN2CCCC2)cc1)c1ccccc1,-11.3% (active),11.9%,83%,80.5,54.5%,80.1,76.1,74%,66.8,62.9,28.5,39.9%,,22.2%,41.2%,66.3,51.6,64
CC1=C(NCCN2CCCC2)C(=O)c2c(OCc3ccc(F)c(Cl)c3)cccc2C1=O,-14.3% (active),50.4%,74.8%,72.7,70.5%,93.7,67.6,84%,79.7,75.2,62.7,40%,78.8%,41.3%,31.6%,80.7,79.7,
O=C(Nc1cccc2c1C(=O)c1cccc(Nc3cccc4c3C(=O)c3cccc(NC(=O)c5ccccc5)c3C4=O)c1C2=O)c1ccccc1,101%,107%,96.1%,114,118%,101,75.6,123%,,105,116,104%,109%,107%,109%,114,114,113
O=C1C2CC=CCC2C(=O)N1CNc1ccc(Cl)cc1 (stereo not drawn),126%,116%,110%,87.6,112%,101,74.6,107%,,95.2,86.2,108%,94%,102%,90.1%,98.8,104,84.1
CC[C@@H](C)OC(=O)c1nn(C(C)=O)c2ccccc12,110%,107%,92.7%,101,103%,114,110,112%,,94.2,103,103%,107%,83.6%,104%,96.4,103,105
CC(C)n1cc2c(N)ncnc2n1,97.5%,107%,108%,109,95.5%,106,107,104%,105,107,93.9,98.6%,,102%,102%,122,111,101
CS(CCCCN=C=S)=NC(=O)c1c(F)c(F)c(F)c(F)c1F (stereo not drawn),2.68% (active),10.3%,91.9%,109,74.4%,91.7,76.8,57.3%,,97.3,19.1,70.8%,52.6%,22.8%,54%,104,55.8,95.7
Cc1cc(N/N=C/c2nc(-c3ccc(Cl)cc3)oc2C)c2cc(Br)ccc2n1,4.22% (active),-15% (active),8.16% (active),96.1,-83% (active),104,63.3,-21.2% (active),,14.7,74.5,-38.8% (active),-65.4% (active),-77.8% (active),4.35% (active),89.9,55.3,94

# Reference: PubChem BioAssay (NCI)
